Laboratory results published in PubChem BioAssay AID1851 (National Center for Advancing Translational Sciences (NCATS), 2009).
The campaign covered roughly 16,000 compounds. About 5,700 (36%) were called active. Inconclusive results (about 24%) are left out. The list shows a part of the results. Values without a mark were called inactive. Calls follow the shape of the dose curve; as a rule, active = well fitted curve in the direction sought with a large enough effect; inconclusive = small, poorly fitted or top-dose-only effect, or effect the other way; inactive = no such curve, though single readings can be large or run the other way.

These compounds were tested against Cytochrome P450 1A2 (Homo sapiens) (UniProt P05177) (assay: Cytochrome panel assay with activity outcomes). Conditions: recombinant CYP, pro-luciferin dealkylation, luminescence, p450-cyp1a2; series mostly up to 57.1 µM; activity, negative = inhibition: at the top concentration.
Cytochrome P450 1A2 (Homo sapiens), sequence (P05177 whole entry, looked up): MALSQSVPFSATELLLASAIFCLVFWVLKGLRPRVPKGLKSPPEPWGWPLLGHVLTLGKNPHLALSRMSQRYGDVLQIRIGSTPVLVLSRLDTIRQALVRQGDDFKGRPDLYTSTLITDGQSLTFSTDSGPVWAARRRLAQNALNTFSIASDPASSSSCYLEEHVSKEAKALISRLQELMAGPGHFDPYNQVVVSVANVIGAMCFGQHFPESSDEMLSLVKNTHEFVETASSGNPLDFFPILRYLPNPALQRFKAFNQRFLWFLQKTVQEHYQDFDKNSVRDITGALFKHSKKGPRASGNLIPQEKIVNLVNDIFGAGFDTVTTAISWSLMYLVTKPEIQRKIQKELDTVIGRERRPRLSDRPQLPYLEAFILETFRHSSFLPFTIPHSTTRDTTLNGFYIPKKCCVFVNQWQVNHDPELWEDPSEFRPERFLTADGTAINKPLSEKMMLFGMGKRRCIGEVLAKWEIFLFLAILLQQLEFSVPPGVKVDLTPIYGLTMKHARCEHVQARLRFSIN
% is scaled to controls: 0 for no effect and ±100 for the full control effect.

Row | Structure (SMILES) | activity, negative = inhibition | AC50
1 | COC(=O)c1ccc(Oc2cc(C)nc(-n3nc(C)cc3C)n2)cc1 |  | 8.91 µM (active)
2 | Clc1ccc(C(c2ccc(Cl)cc2)n2cc[n+](C[C@@H](OCc3ccc(Cl)cc3Cl)c3ccc(Cl)cc3Cl)c2)cc1 |  | 31.6 µM (active)
3 | CN(C)C(CNC(=O)NC1CCCCC1)c1cccnc1 (stereo not given) | -32.9% | 
4 | Cc1ccc(S(=O)(=O)N[C@H]2COC(=O)C/C=C\[C@@H](C)[C@H](NS(=O)(=O)c3ccc(C)cc3)COC(=O)[C@H](C)NC(=O)C/C=C\[C@H]2C)cc1 | -1.96% [at 11.4 µM] | 
5 | O=c1nc(-c2ccccc2)n(-c2ccccc2)c2ncccc12 | -20.5% | 
6 | Clc1cccc(Nc2nnc(-c3ccccc3)c3ccccc23)c1 |  | 1.26 µM (active)
7 | COc1ccccc1CNc1ncnc2ccc(-c3ccoc3)cc12 |  | 2.51 µM (active)
8 | O=C(/C=C/c1ccc2c(c1)OCO2)NCCSCc1cccc(Cl)c1 |  | 4.47 µM (active)
9 | CNc1ccc(Br)cc(C(=O)/C=C/c2ccc3c(c2)OCO3)c1=O |  | 3.16 µM (active)
10 | Cc1cc(C(=O)CSc2nnc(-c3ccccc3)o2)c(C)n1CC1COc2ccccc2O1 (stereo not given) | -16.3% | 
11 | CCOC(=O)c1cc(-c2ccccc2)sc1NC(=O)C(C)(C)C | -12.1% | 
12 | CC1CCCN(CC(O)COCC2COc3ccccc3O2)C1 (stereo not given) | -7.91% | 
13 | Cc1nn(-c2ccccc2)c2c1C(c1ccc(O)c(O)c1)N1C(=N2)C(Nc2ccccc2)=Nc2ccccc21 (stereo not given) | -3.72% | 
14 | CC1CCN(C(=O)Nc2ccc3nsnc3c2)CC1 |  | 11.2 µM (active)
15 | O=C(C1CCN(S(=O)(=O)c2cccc3nsnc23)CC1)N1CCN(c2ccccc2F)CC1 |  | inactive
16 | COC(=O)C(C(=O)OC)C(C[N+](=O)[O-])c1ccc(OC)c(OC)c1 (stereo not given) | -6.19% | 
17 | CC[N+](C)(C)c1cccc(O)c1 | -2.3% [at 25.6 µM] | 
18 | O=C(c1cc(C(F)(F)F)cc(C(F)(F)F)c1)N1CCC2(CC1)CCN(c1ccccn1)CC2 | -13.7% | 
19 | Nc1ccn([C@H]2O[C@@H](COP(=O)(O)O)[C@@H](O)[C@H]2O)c(=O)n1 | -23.3% [at 11.4 µM] | 
20 | c1ccc(CNc2ccnc(-c3ccc4c(c3)OCO4)n2)cc1 |  | 0.398 µM (active)
21 | CO/N=C\[C@@H](OC)[C@H](C)/C=C\CC(=O)OC | -3.46% [at 11.4 µM] | 
22 | C[C@@]12CCC(=O)C=C1CC[C@H]1[C@@H]2[C@@H](O)C[C@]2(C)[C@@H]1CC[C@@]2(O)C(=O)COC(=O)C1CCCC1 | -13.3% [at 11.4 µM] | 
23 | CCOc1cc(/C=N/n2cnnc2)c(Br)cc1O |  | 10 µM (active)
24 | CC(C)OC(=O)CSc1nc(-c2ccc(F)cc2)nc2ccc(F)cc12 |  | 1.12 µM (active)

Row | Structure (SMILES) | activity, negative = inhibition | AC50
25 | COc1cccc(/C=N/NC(=O)c2cc(-c3cccn3C)n[nH]2)c1 |  | 6.31 µM (active)
26 | O=C(CCCN1C(=O)c2cccc3cccc(c23)C1=O)N1CCc2ccccc2C1 |  | 6.31 µM (active)
27 | CC1(C)O[C@H]2[C@@H](c3[nH]nc4c(=O)[nH]c(=O)[nH]c34)OC[C@H]2O1 | -11.5% [at 11.4 µM] | 
28 | Brc1[nH]nc2ccccc12 |  | 1.58 µM (active)
29 | CCOc1ccccc1OCCOc1ccc(F)cc1 |  | 2.82 µM (active)
30 | O/N=C/c1ccccc1OCc1ccc(Cl)cc1 |  | 2.24 µM (active)
31 | COC(=O)[C@H](Cc1ccccc1)NC(=O)[C@@H](C)CO | -9.35% [at 11.4 µM] | 
32 | CCOC(=O)CSc1n[nH]c(-c2cccnc2)n1 |  | 2.51 µM (active)
33 | CCN(CC)S(=O)(=O)c1ccc2c3c(cccc13)C(=O)S2 |  | 1.26 µM (active)
34 | O=C(C(Cc1ccccc1)N1C(=O)C2C3CCC(C3)C2C1=O)N1CCCCC1 (stereo not given) |  | inactive
35 | CC(=O)c1cc(CC=C(C)C)c(O)cc1O |  | 3.55 µM (active)
36 | Cc1noc(C)c1C(=O)N1CCC2(CCN(Cc3cc(C(F)(F)F)cc(C(F)(F)F)c3)CC2)CC1 | -21.2% | 
37 | Cc1noc(C)c1C(=O)OCC(=O)NC(c1ccccc1)c1ccccc1 | -5.73% | 
38 | Cc1ccc(S(=O)(=O)N[C@H]2COC(=O)[C@@H](C)COC(=O)[C@H](C)NC(=O)C/C=C\[C@H]2C)cc1 | -11.4% [at 11.4 µM] | 
39 | CCOC(=O)C1=C(C)N=C2c3ccccc3C(=O)C2C1c1ccc(Cl)cc1 (stereo not given) |  | 3.16 µM (active)
40 | NS(=O)(=O)c1cc2c(cc1Cl)N[C@@H]([C@@H]1C[C@@H]3C=C[C@H]1C3)NS2(=O)=O | -19.7% | 
41 | O=P(O)(O)O[C@@H]1O[C@H](CO)[C@@H](O)[C@H](O)[C@@H]1O | -16.5% [at 11.4 µM] | 
42 | C#CCCCO/N=C1/C[C@@H](O)[C@@H](O)[C@@H]2[C@@H]3C(=O)N(CC)C(=O)[C@H]3CC[C@@H]12 | -3.56% [at 11.4 µM] | 
43 | CC[C@H]1C2=C3C(CC[C@H]4C(OCc5ccc(F)cc5C(F)(F)F)OC[C@](C)([C@@H]34)N(C(=O)OC(C)(C)C)C2)C(COC)C1COC (stereo not given in full) | -11.5% | 
44 | Cc1c(NC(=O)Nc2c(Cl)cccc2Cl)c(=O)n(-c2ccccc2)n1C | -6.85% [at 11.4 µM] | 
45 | O=C(Cn1nnc(-c2ccccc2)n1)OCc1ccccc1 |  | 1.78 µM (active)
46 | CC(=O)O[C@H]1C2=CO[C@H](C)[C@H]3[C@H]4C5=C([C@H](O)[C@H]6O[C@@H]6C5=O)[C@H](O[C@H]4C)[C@@]23C(=O)[C@H]2O[C@@H]21 | -0.486% [at 11.4 µM] | 
47 | O=C1NC(=O)[C@@](Cc2ccccc2)(c2cccnc2)N1 | -17.1% [at 2.29 µM] | 
48 | Cc1ccc(C2CC2C(=O)NN)cc1 (stereo not given) |  | 0.316 µM (active)

Row | Structure (SMILES) | activity, negative = inhibition | AC50
49 | Cn1nc(C(F)(F)F)c(/C=N/OCc2c(Cl)cccc2Cl)c1Cl |  | 1.26 µM (active)
50 | CSc1nnnc2ccccc12 |  | 3.16 µM (active)
51 | O=C(c1cnn(-c2ccccc2)c1)c1ccc2ccccc2c1O |  | 2.51 µM (active)
52 | O=C(COc1ccc(Cl)cc1)Nc1ccc(N2CCN(C(=O)c3ccco3)CC2)cc1 | 8.86% | 
53 | Cc1nc2cnc(Nc3ccccc3)nc2n(CCC#N)c1=O |  | 0.631 µM (active)
54 | Oc1ccc2ccccc2c1/C=C\c1ccc2c(Br)cc(Br)c(O)c2n1 |  | 3.98 µM (active)
55 | Cc1cc(C)n(-c2cc(N3CCN(C(=O)c4ccc(C(C)(C)C)cc4)CC3)ccc2[N+](=O)[O-])n1 | -14.2% | 
56 | O=C(NC(=S)NNC(=O)c1cccs1)c1ccco1 | 12.9% | 
57 | CC(=O)NNC(=O)C(O)(c1ccccc1)c1ccccc1 | 11.7% | 
58 | O=C(O)c1cc(C(=O)O)nc(C(=O)O)c1 | -9.81% [at 11.4 µM] | 
59 | COCC(=O)N1CCC2(CCCN(C(=O)Nc3cccc(C#N)c3)C2)CC1 | 0.755% | 
60 | OC1CC2CC[C@H](C1)N2CCCN1c2ccccc2Sc2ccc(Cl)cc21 (stereo not given in full) | -12.5% [at 11.4 µM] | 
61 | CC(=O)NCCNc1cc(-c2ccccc2C)ncn1 |  | 15.8 µM (active)
62 | Cn1c(=O)[nH]c(=O)c2c1nc(CN1CCOCC1)n2Cc1ccccc1 | 2.89% | 
63 | COc1ccc(S(=O)(=O)N(CC(=O)N2CCCC2)Cc2ccccc2)cc1 | 2.54% | 
64 | CCC(=O)Nc1cccc(C(=O)/C=C/c2ccccc2)c1 |  | 1 µM (active)
65 | CCOC(=O)c1sc2nc(CC(=O)OC)nc(NCc3ccc(F)cc3)c2c1C |  | 14.1 µM (active)
66 | COC(=O)C1=C(C)NC(=O)NC1c1ccsc1 (stereo not given) |  | inactive
67 | Nc1ccc2[nH]cc(CCC(=O)O)c2c1 | -8.18% [at 11.4 µM] | 
68 | Cn1c(-c2ccc(Br)cc2)cnc1NCc1cccnc1 |  | 12.6 µM (active)
69 | COc1cc(OC)c(OC)cc1C=NCC1(c2ccccc2)CCCC1 |  | 8.91 µM (active)
70 | COCCn1c(=O)c(-c2ccccc2)nc2cnc(Oc3cccc(Cl)c3)nc21 |  | 1 µM (active)
71 | C=CC[C@@H]1C=C[C@@H](O/N=C\[C@@H](OC)[C@H](C)/C=C\CC(=O)OC)[C@@H](CO)O1 | -0.319% [at 11.4 µM] | 
72 | COc1ccc(OC)c(C2C(C(=O)Nc3nc4ccccc4s3)=C(C)NC3=C2C(=O)CCC3)c1 (stereo not given) |  | 1.41 µM (active)

Row | Structure (SMILES) | activity, negative = inhibition | AC50
73 | CCNc1ncc2nc(-c3cccc(C#N)c3)c(=O)n(C)c2n1 |  | 2.51 µM (active)
74 | COC(=O)c1cc(NC(=O)N2c3ccccc3Sc3ccccc32)cc(C(=O)OC)c1 |  | 3.16 µM (active)
75 | CCn1c(C)nc2cc(C(=O)NNS(=O)(=O)c3ccccc3F)ccc21 |  | 25.1 µM (active)
76 | COc1cc(OC)c2nc(C)c3c(c2c1)N(c1ccc(O)cc1)CC3 |  | 2.24 µM (active)
77 | COc1cccc(C(=O)/C=C/c2ccc(SC)cc2)c1 |  | 2.51 µM (active)
78 | COc1ccccc1-c1ccc2ncnc(NCCNC(C)=O)c2c1 |  | 5.01 µM (active)
79 | C[C@@H](C(=O)O)c1ccc(C(=O)c2cccs2)cc1 | -10.6% [at 25.6 µM] | 
80 | CCc1ccc(OCCCC(=O)Nc2ccc(N3CCCCC3)cc2)cc1 | -6.6% | 
81 | O=C(c1ccccc1Nc1ccc(SC(F)F)cc1)N1CCCCC1 |  | 14.1 µM (active)
82 | Nc1cccc2cnccc12 |  | 12.6 µM (active)
83 | COC(=O)[C@@]1(Cc2ccc(OC)cc2)[C@@H]2[C@@H](CC(=O)[C@H]2CC(=O)C(=O)N2CCCC2)CN1C(=O)c1ccccc1 | -20.3% | 
84 | CN(C)c1ccc(/C=N\NC(=O)c2cnc3ccccc3c2)cc1 |  | 1.58 µM (active)
85 | C/C(=N\N=C1\NC(=O)CC(C(=O)O)S1)c1cccs1 (stereo not given) | -18.6% | 
86 | COC(=O)[C@@H]1CC[C@H](C)[C@@H](c2ccc(C)cc2)N1C(=O)c1ccc(/C=N\OC[C@@H](O)[C@H]2O[C@H]3OC(C)(C)O[C@H]3[C@@H]2O)cc1 | -5.97% [at 11.4 µM] | 
87 | CCOC(=O)Nc1ccc2c(c1)N(C(=O)CCN1CCN(C)CC1)c1ccccc1S2 | -15.3% | 
88 | Cc1ccc(SCCNC(=O)c2ccccc2)cc1 |  | 10 µM (active)
89 | CCOc1ccc(C(=O)O)cc1OC | -16.3% | 
90 | Cn1cccc1C(=O)N1CCC2(CCCN(c3cccc(-c4ccccc4)c3)C2)CC1 |  | 15.8 µM (active)
91 | COC(=O)c1cccc(NC(=O)CCCOc2ccccc2)c1 |  | 0.891 µM (active)
92 | O=C(O)/C=C\C(=O)Nc1ccccn1 | -5.8% [at 11.4 µM] | 
93 | CCN(CC)CCCNC(=O)C1CCC(=O)N(c2ccc(OC)cc2)C1c1ccc(F)cc1 (stereo not given) | -25.8% | 
94 | CC(C)c1ccc(N(C(=O)C(F)(F)F)C(C(=O)NC2CCCCC2)c2ccncc2)cc1 (stereo not given) | -19.1% | 
95 | COc1cc(CNC2CCCC2)cc(Cl)c1OCc1ccccc1Cl |  | 0.708 µM (active)
